Measured values: PubChem BioAssay (NCI)
About 79,000 compounds went through this panel and 15% of them were active in at least one assay; those are over-represented in the sample as a whole. Rule as the data show it: active = growth inhibition above about 70%; inactive = the rest. Where a SMILES comes first, the peptide text is derived from it.

Experiments:
[1] = NCI Yeast Anticancer Drug Screen. Data for the rad50 strain (AID 155);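 also: 0% = growth of vehicle-only cultures of the same strain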; settings: S. cerevisiae rad50 strain growth inhibition; at 50.0 µM; stronger effect = higher value
Summary of the method: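 Readout: growth inhibition relative to vehicle-treated cultures. Compound exposure was carried out in a genetically defined yeast strain deficient in DNA damage repair.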

[2] = NCI Yeast Anticancer Drug Screen. Data for the mec2-1 strain (AID 157); settings: S. cerevisiae mec2-1 strain, at 50.0 µM, stronger effect = higher value
Summary of the method: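 Mutant yeast (mec2-1) grown with compound; growth inhibition relative to vehicle control reported.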

[3] = NCI Yeast Anticancer Drug Screen. Data for the sgs1 mgt1 strain (AID 161);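 also: 0% = growth of cultures given vehicle only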; settings: S. cerevisiae sgs1 mgt1 strain, at 50.0 µM, stronger effect = higher value
Summary of the method: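 This yeast growth screen uses a strain with defined DNA-repair lesions; compound-treated growth is compared with vehicle-treated growth.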

[4] = NCI Yeast Anticancer Drug Screen. Data for the cln2 rad14 strain (AID 165);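 also: 0% = growth equal to vehicle treated cultures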; settings: S. cerevisiae cln2 rad14 strain, at 50.0 µM, stronger effect = higher value
Summary of the method: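 Readout is yeast growth inhibition versus vehicle-treated controls, using a strain with cln2 and rad14 alterations exposed to compound.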

[5] = NCI Yeast Anticancer Drug Screen. Data for the bub3 strain (AID 167); settings: S. cerevisiae bub3 mutant strain, at 50.0 µM, stronger effect = higher value
Summary of the method: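 Readout: yeast growth inhibition, expressed relative to vehicle-only wells. The test organism is a mutant strain from a panel with lesions in DNA repair or checkpoint genes.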

[6] = NCI Yeast Anticancer Drug Screen. Data for the mlh1 rad18 strain (AID 175); settings: S. cerevisiae mlh1 rad18 strain growth inhibition; at 50.0 µM; stronger effect = higher value
Summary of the method: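 Genetically defined yeast (DNA repair-deficient) exposed to compounds; growth inhibition determined relative to vehicle.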

Measured: growth inhibition

O=C(CCC(=O)Nc1ccc(Cl)c(Cl)c1)CC(=O)c1ccc(F)cc1
inactive: [1] -17.4% | [2] -9.4% | [3] 14.4% | [4] 4.3% | [5] 19.1% | [6] -1.65%

Cc1c(-c2ccccc2)c(=O)oc2ccc(Cl)cc12
inactive: [1] -34% | [2] -8.5% | [3] 1.1% | [4] -9.85% | [5] -14.9% | [6] -15.2%

CCC(=O)N(O)C(C)(C)C
inactive: [1] 10.8% | [2] 0.65% | [3] 14.7% | [4] 7.55% | [5] 7.2% | [6] 22.1%

CC(Oc1ccc(Br)cc1Br)C(=O)O (stereo unspecified)
inactive: [1] 4.1% | [2] -16.2% | [3] 1.2% | [4] 23.2% | [5] -14.5% | [6] 19.1%

CC(=O)CC(=O)Nc1cc(C(F)(F)F)ccc1Cl
inactive: [1] 15.4% | [2] -25.6% | [3] -19.1% | [4] -0.3% | [5] -6.25% | [6] 3.05%

CC(O)(C(=O)O)c1ccccc1O (stereo unspecified)
inactive: [1] -1.1% | [2] 1.7% | [3] 2.05% | [4] 3.3% | [5] 6.1% | [6] 6.75%

O=C(O)C(CO)c1ccccc1 (stereo unspecified)
inactive: [1] 0.15% | [2] -1.3% | [3] -4.55% | [4] -4.65% | [5] 10.6% | [6] -2.75%

CCOc1ccc(C(=O)C=O)cc1
inactive: [1] 11.6% | [2] -5.65% | [3] 11.4% | [4] -0.7% | [5] 9.55% | [6] 27.2%

COc1ccc2nc(CC(C)C)c3c(c2c1)-c1ccccc1C3=O
inactive: [1] 1.35% | [2] -8.8% | [3] -10.2% | [4] -12.2% | [5] -0.35% | [6] -12.2%

CC(C)=CCOc1ccc(-c2coc3cc4c(c(O)c3c2=O)C=CC(C)(C)O4)cc1
inactive: [1] 15.7% | [2] 3.1% | [3] 15.9% | [4] 13.3% | [5] 24% | [6] 26.8%

COc1ccc(C(C2=C(O)CC(C)OC2=O)C2=C(O)CC(C)OC2=O)cc1 (stereo unspecified)
inactive: [1] -15.1% | [2] -5.4% | [3] -12.6% | [4] -14.2% | [5] -19.1% | [6] -10%

COCCCn1cnn2c(=O)c3ccccc3nc2c1=O
inactive: [1] -12% | [2] 2.85% | [3] 23.8% | [4] 12.4% | [5] 21.3% | [6] 6.25%

O=C1c2cccc3cc([N+](=O)[O-])cc(c23)C(=O)N1C(Cc1ccccc1)c1ccccc1 (stereo unspecified)
inactive: [1] 4.1% | [2] -6.05% | [3] 16.4% | [4] 15.1% | [5] 10.6% | [6] 19.1%

Cn1cc(-n2[nH]c(=O)n(-c3ccccc3)c2=O)c(=O)n(C)c1=O
inactive: [1] -50% | [2] 8.2% | [3] -1.1% | [4] -21.3% | [5] 16.1% | [6] 13.3%

Nc1ccc2c(c1)Oc1c(F)c(F)cc3c(=O)c(C(=O)O)cn-2c13
inactive: [1] 6.9% | [2] 11.2% | [3] 7.7% | [4] 16.1% | [5] 0% | [6] 48.1%

O=c1c2c(oc3c(Cl)cc(Cl)cc13)CCCC2
inactive: [1] 13.3% | [2] -19.6% | [3] -1.8% | [4] 7.6% | [5] 5.8% | [6] 4.05%

CC(=O)c1c(-c2ccccc2)noc1C
inactive: [1] 7.35% | [2] -7.35% | [3] -7.55% | [4] -37.4% | [5] -12.8% | [6] -1.4%

O=C(O)c1ccc(C(=O)Nc2cccc3ccccc23)c(C(=O)O)c1
inactive: [1] -6.9% | [2] 8.4% | [3] -11.9% | [4] 6.35% | [5] 3.55% | [6] -10.2%

CC(=O)Nc1cc2ccccc2c(Br)n1
inactive: [1] -14.9% | [2] 6.55% | [3] -4.65% | [4] -13.1% | [5] -9.95% | [6] -6.15%

O=C(c1nc2ccc(Cl)cc2[nH]c1=O)C(O)c1ccc2c(c1)OCO2 (stereo unspecified)
inactive: [1] -10.9% | [2] -10.2% | [3] -3.85% | [4] 21.1% | [5] -13.2% | [6] 5.2%

CC(CC(O)CCCN(C)C)CC(C)(C)C (stereo unspecified)
inactive: [1] 46.5% | [2] 39.8% | [3] 43.4% | [4] 22.1% | [5] 24.3% | [6] 37.5%

c1ccc(N2CCCC2(c2ccccc2)c2ccccc2)cc1
inactive: [1] 29.1% | [2] 11.3% | [3] 47.1% | [4] -11.8% | [5] 22.9% | [6] 28.4%

OCC1NCCCC1O (stereo unspecified)
inactive: [1] -17.5% | [2] -25.6% | [3] -22.9% | [4] -8.55% | [5] -18.1% | [6] -10%

O=[N+]([O-])c1cc2c3c(cccc3c1O)CC2
inactive: [1] -18.1% | [2] -8.9% | [3] -4% | [4] -9.85% | [5] 4.45% | [6] 24%

COC(=O)C1CCc2c(OC)ccc(OC)c2C1=O (stereo unspecified)
inactive: [1] -2.75% | [2] -4.7% | [3] -3.65% | [4] 20.5% | [5] -2.45% | [6] -7.95%

CN(C)CCNC(=O)c1nc([N+](=O)[O-])cn1C
inactive: [1] 31.9% | [2] 3.55% | [3] -2.25% | [4] 7.35% | [5] 20.4% | [6] -69.2%

Cc1ncc(CO)c(/C=N/NC(=O)c2ccncc2)c1O
inactive: [1] 14.3% | [2] 9.4% | [3] 11.7% | [4] -35.5% | [5] 15.8% | [6] 17.6%

O=C(O)/C(=C\c1ccccc1[N+](=O)[O-])c1ccccc1
inactive: [1] 35.3% | [2] -3.05% | [3] 7.45% | [4] -30.9% | [5] -1.45% | [6] 47.4%

Cc1sc2nc3n(c(=O)c2c1C)N=C(c1ccccc1)CS3
inactive: [1] -29.4% | [2] -11.8% | [3] -33.3% | [4] 11.1% | [5] -31.4% | [6] -17.2%

CC(C)(C)c1ccc(OS(=O)(=O)c2ccccc2)c(Cl)c1
inactive: [1] -8.25% | [2] -1.15% | [3] -1.55% | [4] -14.1% | [5] 1.5% | [6] 0.85%

COc1cc(/C=C/c2ccnnc2)cc(OC)c1OC
inactive: [1] -9.2% | [2] 15.3% | [3] 16.8% | [4] -0.35% | [5] 15.3% | [6] -34.6%

CS(=O)(=O)ON1C(=O)c2ccccc2C1=O
inactive: [1] 9.9% | [2] -52% | [3] -3.9% | [4] 6.5% | [5] -2.6% | [6] -9.55%

CCOC(=O)c1c(C)csc1NC(=O)CSCC(=O)OC
inactive: [1] 10.2% | [2] -4% | [3] 30.5% | [4] 19.9% | [5] 41% | [6] 31.6%

CN(C)C1C(=O)C(C(=O)NCN2CCCC2)=C(O)C2(O)C(=O)C3=C(O)c4c(O)cccc4C(C)(O)C3CC12 (stereo unspecified)
inactive: [1] 2.75% | [2] -4.7% | [3] -10.2% | [4] -27.9% | [5] -26.9% | [6] 21.4%

COc1ccc(CNc2cnc3ccc(N)cc3n2)cc1OC
inactive: [1] -36.9% | [2] -55.1% | [3] -40.2% | [4] 5.55% | [5] -25% | [6] -30.9%

CC1CCC(=N\O)/C(=N/O)C1 (stereo unspecified)
inactive: [1] 5.9% | [2] -19.3% | [3] -21.9% | [4] -12.1% | [5] 0.65% | [6] -5.3%

Cc1ccc(N=Nc2ccc(N)cc2C)c(S(N)(=O)=O)c1
inactive: [1] 40.3% | [2] 4.05% | [3] 51.3% | [4] 5.05% | [5] 61.8% | [6] 49%

CC(=O)NC(C(=O)NC(C)C(=O)N1CCCC1C(=O)O)C(C)C (stereo not drawn) (Ac-Val-Ala-Pro-OH; configuration not given here)
inactive: [1] 19.1% | [2] -19.5% | [3] -1.1% | [4] 15.1% | [5] 0.6% | [6] -3.65%

O=C1CCCc2cc3c(cc21)CC1(Cc2ccccc2C1)C3
inactive: [1] -12.2% | [2] -27.8% | [3] 9.4% | [4] -6.4% | [5] 36.9% | [6] -14.7%

Cc1cc(C)cc(C(=O)NCc2ccc[n+]([O-])c2)c1
inactive: [1] -10.3% | [2] -5.6% | [3] -6.35% | [4] -11.9% | [5] 0.4% | [6] 17.6%

CC(=O)O[C@H]1CC[C@]2(C)[C@H]3C(=O)C=C4[C@@H]5C[C@@](C)(C(=O)O)CC[C@]5(C)CC[C@@]4(C)[C@]3(C)CC[C@H]2C1(C)C
inactive: [1] 31.2% | [2] 23.8% | [3] 41.5% | [4] 52.1% | [5] 26% | [6] -5.75%
